Assay results taken from a collection of fitness landscapes (doi:10.1016/j.celrep.2020.107928).
In all, about 81,000 sequences were measured (“one-hybrid fitness for binding parS DNA”: median about -0.17, highest 2% from about 0.51 on). The sample holds the highest values, similar sequences and a random draw of the others, so the mix is not that of the screen.

B1: Caulobacter ParB omega fusion; a variant is named by its letters at X, in order, B8GW30 (parent)
chain: MESVVVGEPGMSEGRRGLGRGLSALLGEVDAAPAQAPGEQLGGSREAPIEILQRNPDQPRRTFREEDLEDLSNSIREKGVLQPILVRPSPDTAGEYQIVAGERAWRAAQRAGLKTVPIMVRELDDLAVLEIGIIENVQRADLNVLEEALSYKVLMEKFERTQENIAQTIGKSXSHVANXMRLLXLPDEVQSYLVSGELTAXHARAIAAAADPVALAKQIIEGGLSVRETEALARKAPNLSAGKSKGGRPPRVKDTDTQALESDLSSVLGLDVSIDHRGSTGTLTITYATLEQLDDLCNRLTRGI

Variants of: B1
Test: one-hybrid fitness for binding parS DNA (scaled: cognate 1, non-cognate 0); higher = stronger binding
Settings: with parS DNA site
How it was run: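 Bacterial one-hybrid selection in E. coli USO rpoZ- hisB- pyrF- with a HIS3 reporter carrying the site 19 bp from the promoter, screening Caulobacter ParB libraries with four specificity codons randomised (NNS). Cells grew 48 hours at 37°C on M9-minus-histidine plus 0.1 mM IPTG and 5 mM 3-AT. Plasmids before and after selection were Illumina-sequenced, three replicate libraries pooled, and variants under 10 reads dropped. Fitness is the log change in variant-to-wild-type read ratio, rescaled to cognate 1, non-cognate 0.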

one-hybrid fitness for binding parS DNA, ≤ 0.2:
TSHS
QPMV
PMGR
YPVG
LLPR
RWLH
RWGP
RWHD
RWND
RWGH
RWNH
PKTI
VLLV
HQHT
AWSC
PQNR
MNVS
TRQG
HPNK
VARE
RWRP
RWCN
RWDP
RWQP
RWQH
RWDN
RWCP
CKLV
MLGM
PIWC
MSNM
WLDE
REVA
RGVA
RPVA
SKAI
SIHL
MVSE
GMRV
ETNG
CGAE
RPKS
RSKD
RCKD
AQTD
DWLL
YIPE
CIRT
PNRV
RGCK
RGLR
RGLM
RGKH
RGCF
ESDG
QSSQ
TSPP
GLPL
LLVN
YATP
THMC
ASRN
HKPA
RGHY
RGHR
RGAQ
SREL
FTNN
MTRS
DMPV
RDMM
LDNS
QVVM
RGQF
RGGR
RGGM
RGSF
RGSK
RGQK
AAYP
DGHR
LCSR
YTPT
AYYS
SYRV
VSYR
NTNS
NMLA
NTLA
NALA
RPLA
DTLA
PNHR
LLEW
GIRG
DQFS
PYSY
GART
NSRV
IMIV
ICQC
SFLA
DFLA
RDLA
RELA
NHLA
DLLA
DHLA
YYAL
HRNR
VLTI
QANF
MFMS
QQVT
TCGR
KIYR
FHCT
NRQF
THLI
RMEQ
QDTM
VKRS
HTGH
RANH
RADH
RANP
RADP
YHVS
SKAT
RCTR
DCPY
CRRI
RDQT
RSQK
RPQT
REQT
MKGT
PHAA
CNAG
SQES
CCPY
RKVF
RKKP
RKKD
NRVQ
PLNP
REQC
RHQD
RHQP
RIQQ
RKQQ
RSQQ
VCLS
NNQG
QKHV
RRQR
RDQC
RMQL
RMQF
RPQC
RLQQ
NRQC
NGPC
QQNS
IKKF
DIKG
YPGG
FNTL
LPNG
RPNA
RPRA
RENA
RPDA
YTPK
NRGR
WRHM
TEAW
HGTW
PNLY
DLLY
RDDA
KFNA
RDRA
REDA
CFAA
RNLW
NVSV
DDCG
KMYG
QRCI
APES
SERT
LITT
MNRC
DIAI
ACMT
YQQG
DSYA
RSPA
RHVD
RHKP
KQDV
HTPC
AALR
WLII
YSML
RMKD
RMVR
TDKS
CMDR
TNLK
RLPD
RLIP

one-hybrid fitness for binding parS DNA, 0.612:
RALA

one-hybrid fitness for binding parS DNA, 0.894:
RWHS

one-hybrid fitness for binding parS DNA, 0.76:
RWDS

one-hybrid fitness for binding parS DNA, 0.836:
RCKS

one-hybrid fitness for binding parS DNA, 0.716:
RGNC

one-hybrid fitness for binding parS DNA, 0.883:
RSKS

one-hybrid fitness for binding parS DNA, 0.301:
RWHN
RCYH

one-hybrid fitness for binding parS DNA, 0.225:
RGYA
RLPN

one-hybrid fitness for binding parS DNA, 0.672:
RGSC

one-hybrid fitness for binding parS DNA, 0.796:
RCRA

one-hybrid fitness for binding parS DNA, 0.38:
RLIN

one-hybrid fitness for binding parS DNA, 0.527:
RGYC

one-hybrid fitness for binding parS DNA, 0.57:
RFNA

one-hybrid fitness for binding parS DNA, 0.452:
RNLA

one-hybrid fitness for binding parS DNA, 1.02:
RMQC

one-hybrid fitness for binding parS DNA, 0.951:
RHQC

one-hybrid fitness for binding parS DNA, 0.401:
RWRN

one-hybrid fitness for binding parS DNA, 0.994:
RCQC

one-hybrid fitness for binding parS DNA, 0.315:
RRPY

one-hybrid fitness for binding parS DNA, 0.584:
RGAC

one-hybrid fitness for binding parS DNA, 0.442:
RIQY

one-hybrid fitness for binding parS DNA, 0.8:
RWLS

one-hybrid fitness for binding parS DNA, 0.4:
RKQY

one-hybrid fitness for binding parS DNA, 0.764:
RMKT

one-hybrid fitness for binding parS DNA, 0.384:
RWLA

one-hybrid fitness for binding parS DNA, 0.756:
RWCS

one-hybrid fitness for binding parS DNA, 0.59:
RGHC

one-hybrid fitness for binding parS DNA, 0.595:
RTLA

one-hybrid fitness for binding parS DNA, 0.596:
RSNA

one-hybrid fitness for binding parS DNA, 0.942:
RKVG

one-hybrid fitness for binding parS DNA, 0.313:
RWLN

one-hybrid fitness for binding parS DNA, 0.875:
RMVT

one-hybrid fitness for binding parS DNA, 0.63:
RRQC

one-hybrid fitness for binding parS DNA, 0.537:
RGLC

one-hybrid fitness for binding parS DNA, 0.798:
RGRC

one-hybrid fitness for binding parS DNA, 0.302:
RHVN

one-hybrid fitness for binding parS DNA, 0.591:
RSLA

one-hybrid fitness for binding parS DNA, 0.217:
RGPC

one-hybrid fitness for binding parS DNA, 0.259:
RMVF

one-hybrid fitness for binding parS DNA, 0.719:
RCNA

one-hybrid fitness for binding parS DNA, 0.29:
RWDA

one-hybrid fitness for binding parS DNA, 0.649:
RGQC

one-hybrid fitness for binding parS DNA, 0.229:
WKKW

one-hybrid fitness for binding parS DNA, 0.998:
RLQC

one-hybrid fitness for binding parS DNA, 0.567:
RCDA

one-hybrid fitness for binding parS DNA, 1:
RIQC
RLIS

one-hybrid fitness for binding parS DNA, 0.474:
RWRA

one-hybrid fitness for binding parS DNA, 0.422:
RGIC

one-hybrid fitness for binding parS DNA, 0.609:
RMLA
RCLA

one-hybrid fitness for binding parS DNA, 0.425:
RWNA

one-hybrid fitness for binding parS DNA, 0.46:
RFDA

one-hybrid fitness for binding parS DNA, 0.619:
RCYA

one-hybrid fitness for binding parS DNA, 0.777:
RHKS

one-hybrid fitness for binding parS DNA, 0.515:
RSVA
RSDA

one-hybrid fitness for binding parS DNA, 0.495:
RLQY

one-hybrid fitness for binding parS DNA, 0.274:
RSKH

one-hybrid fitness for binding parS DNA, 0.467:
RGDC

one-hybrid fitness for binding parS DNA, 0.833:
RGKC

one-hybrid fitness for binding parS DNA, 0.68:
RWGS

one-hybrid fitness for binding parS DNA, 0.868:
RWQS

one-hybrid fitness for binding parS DNA, 0.412:
RKVY

one-hybrid fitness for binding parS DNA, 0.602:
RSYA

one-hybrid fitness for binding parS DNA, 0.936:
RCQT

one-hybrid fitness for binding parS DNA, 0.496:
RGRA

one-hybrid fitness for binding parS DNA, 0.927:
RHVS

one-hybrid fitness for binding parS DNA, 0.825:
RKQC

one-hybrid fitness for binding parS DNA, 0.926:
RWNS

one-hybrid fitness for binding parS DNA, 0.605:
RLLA
RSRA

one-hybrid fitness for binding parS DNA, 0.533:
RFLA
RHLA

one-hybrid fitness for binding parS DNA, 0.504:
RGWC

one-hybrid fitness for binding parS DNA, 0.454:
RGFC

one-hybrid fitness for binding parS DNA, 0.394:
RGNA

one-hybrid fitness for binding parS DNA, 0.445:
RGVC

one-hybrid fitness for binding parS DNA, 0.534:
RGCC

one-hybrid fitness for binding parS DNA, 0.594:
RGGC

one-hybrid fitness for binding parS DNA, 0.449:
RGEC

one-hybrid fitness for binding parS DNA, 0.874:
RSQT

one-hybrid fitness for binding parS DNA, 0.321:
RGNN

one-hybrid fitness for binding parS DNA, 0.581:
RCVA

one-hybrid fitness for binding parS DNA, 0.958:
RSQC

one-hybrid fitness for binding parS DNA, 0.96:
RANS

one-hybrid fitness for binding parS DNA, 0.391:
RMKM

one-hybrid fitness for binding parS DNA, 0.955:
RWRS

one-hybrid fitness for binding parS DNA, 0.802:
RKKG

one-hybrid fitness for binding parS DNA, 0.365:
RHKN

one-hybrid fitness for binding parS DNA, 0.966:
RADS

one-hybrid fitness for binding parS DNA, 0.86:
RLPS
